# Source: publication PMC7862700, “An all-to-all approach to the identification of sequence-specific readers for epigenetic DNA modifications on cytosine”
# What was measured:
# Test in all cases: DAPPL (digital affinity profiling via proximity ligation, sequencing); 10 mM Tris-HCl pH 7.5, 50 mM NaCl, 1 mM DTT, 4% glycerol, room temperature, 30 min; GST-TFs on glutathione beads, 16-mer random dsDNA library, 0.1% formaldehyde crosslink after washing; high values mean tight binding
# FLI1 = biological target: T1, FLI1 (Homo sapiens, UniProt Q01543 1-452); details: protein: recombinant; tags: N-terminal GST; dsDNA, one strand shown
# T1 sequence: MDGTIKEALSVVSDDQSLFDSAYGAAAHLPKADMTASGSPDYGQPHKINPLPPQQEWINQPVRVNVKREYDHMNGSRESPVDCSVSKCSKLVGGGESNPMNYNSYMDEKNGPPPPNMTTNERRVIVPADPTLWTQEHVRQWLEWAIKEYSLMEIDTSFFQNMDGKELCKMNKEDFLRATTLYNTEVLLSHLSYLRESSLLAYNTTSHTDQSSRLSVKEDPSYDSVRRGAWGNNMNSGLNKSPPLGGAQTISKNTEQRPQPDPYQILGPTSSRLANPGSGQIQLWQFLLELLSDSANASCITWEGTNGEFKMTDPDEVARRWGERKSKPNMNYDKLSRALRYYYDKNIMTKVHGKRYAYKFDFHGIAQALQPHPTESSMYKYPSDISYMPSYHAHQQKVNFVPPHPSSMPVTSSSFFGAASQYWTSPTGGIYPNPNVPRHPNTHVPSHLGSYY
# Outline: (§1)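 GST fusions of human transcription factors were expressed in yeast and captured with glutathione beads. Once given DNA barcodes and pooled alongside a tag-only sample, they were incubated for 30 min at room temperature with 200 nmole of a random double-stranded 16-mer DNA library in Tris/NaCl/DTT/glycerol buffer, then washed, crosslinked (0.1% formaldehyde), proximity-ligated, PCR-amplified and sequenced on an Illumina NextSeq500. The binding signal of each hexamer is its read frequency for a factor divided by its frequency for the tag-only sample.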
# ELK1 = biological target: T2, ELK1 (Homo sapiens, UniProt P19419 1-428); details: protein: recombinant; tags: N-terminal GST; dsDNA, one strand shown
# T2 sequence: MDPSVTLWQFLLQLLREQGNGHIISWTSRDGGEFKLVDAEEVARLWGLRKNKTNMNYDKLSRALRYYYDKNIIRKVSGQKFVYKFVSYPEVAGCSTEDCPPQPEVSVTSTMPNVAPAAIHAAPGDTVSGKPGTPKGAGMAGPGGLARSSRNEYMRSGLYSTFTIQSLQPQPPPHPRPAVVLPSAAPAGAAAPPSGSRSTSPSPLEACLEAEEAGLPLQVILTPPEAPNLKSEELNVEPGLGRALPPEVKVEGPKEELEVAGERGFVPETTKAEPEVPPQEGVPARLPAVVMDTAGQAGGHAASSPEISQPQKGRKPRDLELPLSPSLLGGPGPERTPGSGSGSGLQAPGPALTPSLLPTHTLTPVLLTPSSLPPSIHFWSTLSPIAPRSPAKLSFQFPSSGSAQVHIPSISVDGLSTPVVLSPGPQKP
# Outline: as §1
# GABPA = biological target: T3, GABPA (Homo sapiens, UniProt Q06546 1-454); details: protein: recombinant; tags: N-terminal GST; dsDNA, one strand shown
# T3 sequence: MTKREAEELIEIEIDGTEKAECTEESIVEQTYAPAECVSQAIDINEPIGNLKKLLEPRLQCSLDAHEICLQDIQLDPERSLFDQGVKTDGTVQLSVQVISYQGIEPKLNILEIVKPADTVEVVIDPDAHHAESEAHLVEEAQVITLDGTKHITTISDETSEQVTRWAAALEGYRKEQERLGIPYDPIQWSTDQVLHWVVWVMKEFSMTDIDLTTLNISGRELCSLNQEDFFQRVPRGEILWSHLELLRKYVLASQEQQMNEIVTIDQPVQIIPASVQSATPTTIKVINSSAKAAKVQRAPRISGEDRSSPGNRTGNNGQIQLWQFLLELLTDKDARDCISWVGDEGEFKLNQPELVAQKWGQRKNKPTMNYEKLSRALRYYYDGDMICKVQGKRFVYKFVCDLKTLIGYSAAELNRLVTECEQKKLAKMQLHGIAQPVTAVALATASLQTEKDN
# Outline: as §1
# ERG = biological target: T4, ERG (Homo sapiens, UniProt P11308 1-479); details: protein: recombinant; tags: N-terminal GST; dsDNA, one strand shown
# T4 sequence: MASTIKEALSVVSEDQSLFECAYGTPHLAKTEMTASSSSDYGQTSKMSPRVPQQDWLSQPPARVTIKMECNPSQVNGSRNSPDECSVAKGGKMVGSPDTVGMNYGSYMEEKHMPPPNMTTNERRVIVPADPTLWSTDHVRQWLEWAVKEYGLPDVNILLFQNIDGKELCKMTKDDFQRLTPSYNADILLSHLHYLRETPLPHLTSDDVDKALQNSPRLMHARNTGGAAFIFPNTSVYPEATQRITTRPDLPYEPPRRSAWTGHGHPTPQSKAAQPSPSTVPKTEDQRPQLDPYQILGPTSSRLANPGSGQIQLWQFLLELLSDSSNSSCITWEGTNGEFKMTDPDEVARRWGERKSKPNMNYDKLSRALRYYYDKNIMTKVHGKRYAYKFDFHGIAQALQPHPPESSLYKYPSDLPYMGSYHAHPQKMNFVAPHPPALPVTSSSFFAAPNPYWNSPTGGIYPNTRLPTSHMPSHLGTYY
# Outline: as §1
# ELF1 = ELF1 (Homo sapiens, UniProt P32519 1-619); details: protein: recombinant; tags: N-terminal GST; dsDNA, one strand shown
# Chain of ELF1 (P32519 whole entry): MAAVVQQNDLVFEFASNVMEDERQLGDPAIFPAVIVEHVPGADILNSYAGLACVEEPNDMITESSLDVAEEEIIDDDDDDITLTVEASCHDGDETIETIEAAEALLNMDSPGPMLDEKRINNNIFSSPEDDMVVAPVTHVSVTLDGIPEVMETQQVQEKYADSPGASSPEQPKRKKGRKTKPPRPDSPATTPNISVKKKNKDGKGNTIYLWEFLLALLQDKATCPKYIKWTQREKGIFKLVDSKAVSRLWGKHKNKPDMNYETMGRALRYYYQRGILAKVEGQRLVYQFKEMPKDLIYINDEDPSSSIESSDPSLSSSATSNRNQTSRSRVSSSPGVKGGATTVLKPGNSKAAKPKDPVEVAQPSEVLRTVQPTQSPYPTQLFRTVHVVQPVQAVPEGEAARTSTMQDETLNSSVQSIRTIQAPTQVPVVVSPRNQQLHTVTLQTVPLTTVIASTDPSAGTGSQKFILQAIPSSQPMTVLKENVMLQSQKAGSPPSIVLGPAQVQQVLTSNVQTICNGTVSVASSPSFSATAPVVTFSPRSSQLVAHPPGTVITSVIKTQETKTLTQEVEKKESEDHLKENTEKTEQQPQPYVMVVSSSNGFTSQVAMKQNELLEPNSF
# Outline: as §1
# EHF = biological target: T5, EHF (Homo sapiens, UniProt Q9NZC4 1-300); details: protein: recombinant; tags: N-terminal GST; dsDNA, one strand shown
# T5 sequence: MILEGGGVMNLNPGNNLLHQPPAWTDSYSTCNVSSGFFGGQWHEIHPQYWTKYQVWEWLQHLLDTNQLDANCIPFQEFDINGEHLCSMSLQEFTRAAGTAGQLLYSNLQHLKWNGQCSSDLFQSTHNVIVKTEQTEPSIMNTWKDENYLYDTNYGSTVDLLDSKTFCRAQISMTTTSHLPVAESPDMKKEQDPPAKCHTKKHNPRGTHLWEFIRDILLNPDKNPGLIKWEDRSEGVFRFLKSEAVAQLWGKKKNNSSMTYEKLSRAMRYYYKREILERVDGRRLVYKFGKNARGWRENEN
# Outline: as §1
# SPI1 = SPI1 (Homo sapiens, UniProt P17947 1-270); details: protein: recombinant; tags: N-terminal GST; dsDNA, one strand shown
# Outline: as §1
# SPIB = SPIB (Homo sapiens, UniProt Q01892 1-262); details: protein: recombinant; tags: N-terminal GST; dsDNA, one strand shown
# Chain of SPIB (Q01892 whole entry): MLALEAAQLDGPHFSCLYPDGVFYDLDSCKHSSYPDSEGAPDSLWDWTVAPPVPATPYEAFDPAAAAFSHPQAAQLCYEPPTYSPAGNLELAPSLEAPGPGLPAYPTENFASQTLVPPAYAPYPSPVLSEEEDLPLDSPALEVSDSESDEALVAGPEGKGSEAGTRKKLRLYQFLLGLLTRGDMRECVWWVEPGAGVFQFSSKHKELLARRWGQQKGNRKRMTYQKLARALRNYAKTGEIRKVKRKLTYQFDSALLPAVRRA
# Outline: as §1
# ELK3 = biological target: T6, ELK3 (Homo sapiens, UniProt P41970 1-407); details: protein: recombinant; tags: N-terminal GST; dsDNA, one strand shown
# T6 sequence: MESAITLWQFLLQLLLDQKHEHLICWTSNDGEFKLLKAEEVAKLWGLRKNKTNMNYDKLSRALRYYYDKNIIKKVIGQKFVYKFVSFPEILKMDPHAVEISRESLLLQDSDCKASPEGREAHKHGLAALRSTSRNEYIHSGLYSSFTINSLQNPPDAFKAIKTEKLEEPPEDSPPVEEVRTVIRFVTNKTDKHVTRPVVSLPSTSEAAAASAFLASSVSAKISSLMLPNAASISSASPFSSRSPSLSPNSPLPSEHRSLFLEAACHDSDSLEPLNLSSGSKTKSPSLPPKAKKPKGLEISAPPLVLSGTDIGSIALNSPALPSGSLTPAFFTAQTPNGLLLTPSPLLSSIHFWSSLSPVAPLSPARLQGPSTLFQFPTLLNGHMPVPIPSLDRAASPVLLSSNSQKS
# Outline: as §1
# FEV = biological target: T7, FEV (Homo sapiens, UniProt Q99581 1-238); details: protein: recombinant; tags: N-terminal GST; dsDNA, one strand shown
# T7 sequence: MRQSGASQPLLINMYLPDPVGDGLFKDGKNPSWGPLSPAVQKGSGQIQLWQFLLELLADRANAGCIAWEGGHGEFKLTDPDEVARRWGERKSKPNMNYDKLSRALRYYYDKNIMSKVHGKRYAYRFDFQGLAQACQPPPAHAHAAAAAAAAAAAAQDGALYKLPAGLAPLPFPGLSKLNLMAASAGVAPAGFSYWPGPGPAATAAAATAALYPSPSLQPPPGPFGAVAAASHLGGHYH
# Outline: as §1
# ETV5 = ETV5 (Homo sapiens, UniProt P41161 1-510); details: protein: recombinant; tags: N-terminal GST; dsDNA, one strand shown
# Chain of ETV5 (P41161 whole entry): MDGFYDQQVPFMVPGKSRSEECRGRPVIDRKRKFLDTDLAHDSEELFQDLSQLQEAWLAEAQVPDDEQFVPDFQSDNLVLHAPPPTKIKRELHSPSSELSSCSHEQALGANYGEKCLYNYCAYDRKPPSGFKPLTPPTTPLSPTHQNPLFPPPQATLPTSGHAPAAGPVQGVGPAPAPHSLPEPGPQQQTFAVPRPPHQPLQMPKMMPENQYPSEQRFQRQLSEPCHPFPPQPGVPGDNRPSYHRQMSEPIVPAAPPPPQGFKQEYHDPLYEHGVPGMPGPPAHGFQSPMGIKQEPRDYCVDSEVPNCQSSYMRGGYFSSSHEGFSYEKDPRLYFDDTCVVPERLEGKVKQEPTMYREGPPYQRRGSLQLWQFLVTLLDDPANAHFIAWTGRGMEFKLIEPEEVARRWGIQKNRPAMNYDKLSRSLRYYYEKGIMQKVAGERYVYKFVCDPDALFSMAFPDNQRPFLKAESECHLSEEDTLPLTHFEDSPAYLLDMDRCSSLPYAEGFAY
# Outline: as §1
# HSF1 = HSF1 (Homo sapiens, UniProt Q00613 1-529); details: protein: recombinant; tags: N-terminal GST; chain copies: 3; dsDNA, one strand shown
# Chain of HSF1 (Q00613 whole entry): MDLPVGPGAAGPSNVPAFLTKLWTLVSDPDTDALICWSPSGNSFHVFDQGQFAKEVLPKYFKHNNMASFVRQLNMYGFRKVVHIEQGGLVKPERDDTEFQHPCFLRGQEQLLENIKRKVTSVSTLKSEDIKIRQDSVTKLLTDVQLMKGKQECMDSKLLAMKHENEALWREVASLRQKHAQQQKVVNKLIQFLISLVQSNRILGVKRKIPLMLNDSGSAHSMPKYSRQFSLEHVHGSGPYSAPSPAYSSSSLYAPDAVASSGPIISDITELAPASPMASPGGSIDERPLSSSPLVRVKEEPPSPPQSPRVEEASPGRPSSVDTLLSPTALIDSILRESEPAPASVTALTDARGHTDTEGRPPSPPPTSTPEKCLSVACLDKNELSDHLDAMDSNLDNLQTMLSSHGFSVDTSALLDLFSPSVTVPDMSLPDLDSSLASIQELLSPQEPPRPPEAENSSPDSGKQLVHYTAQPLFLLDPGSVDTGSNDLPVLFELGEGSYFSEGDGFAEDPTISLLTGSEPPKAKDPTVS
# Outline: as §1
# SPIC = biological target: T8, SPIC (Homo sapiens, UniProt Q8N5J4 1-248); details: protein: recombinant; tags: N-terminal GST; dsDNA, one strand shown
# T8 sequence: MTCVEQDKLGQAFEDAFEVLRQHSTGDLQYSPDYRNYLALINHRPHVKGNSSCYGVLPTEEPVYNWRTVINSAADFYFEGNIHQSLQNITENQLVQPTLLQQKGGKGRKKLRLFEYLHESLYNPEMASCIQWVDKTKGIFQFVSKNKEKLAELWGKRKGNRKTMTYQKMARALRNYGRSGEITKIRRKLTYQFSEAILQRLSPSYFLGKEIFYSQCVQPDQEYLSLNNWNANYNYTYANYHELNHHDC
# Outline: as §1
# ELF4 = ELF4 (Homo sapiens, UniProt Q99607 1-663); details: protein: recombinant; tags: N-terminal GST; dsDNA, one strand shown
# Chain of ELF4 (Q99607 whole entry): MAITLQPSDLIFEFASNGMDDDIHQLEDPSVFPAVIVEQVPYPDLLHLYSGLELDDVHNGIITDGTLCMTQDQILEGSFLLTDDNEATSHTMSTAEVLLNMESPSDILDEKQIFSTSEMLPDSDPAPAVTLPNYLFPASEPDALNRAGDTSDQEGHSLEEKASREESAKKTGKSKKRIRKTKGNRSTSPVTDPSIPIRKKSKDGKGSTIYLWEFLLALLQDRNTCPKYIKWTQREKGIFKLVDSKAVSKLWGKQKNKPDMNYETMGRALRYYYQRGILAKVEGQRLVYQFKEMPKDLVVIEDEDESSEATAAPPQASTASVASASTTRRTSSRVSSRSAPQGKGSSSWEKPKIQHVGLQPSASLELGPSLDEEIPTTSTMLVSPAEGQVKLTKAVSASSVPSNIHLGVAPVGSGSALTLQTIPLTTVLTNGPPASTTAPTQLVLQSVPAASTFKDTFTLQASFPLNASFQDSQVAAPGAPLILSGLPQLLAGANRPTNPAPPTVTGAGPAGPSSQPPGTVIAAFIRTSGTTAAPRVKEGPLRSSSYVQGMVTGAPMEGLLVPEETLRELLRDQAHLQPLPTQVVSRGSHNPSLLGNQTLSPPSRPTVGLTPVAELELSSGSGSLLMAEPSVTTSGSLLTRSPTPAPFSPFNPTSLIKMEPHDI
# Outline: as §1
# ELK4 = biological target: T9, ELK4 (Homo sapiens, UniProt P28324-2 1-405); details: protein: recombinant; tags: N-terminal GST; dsDNA, one strand shown
# T9 sequence: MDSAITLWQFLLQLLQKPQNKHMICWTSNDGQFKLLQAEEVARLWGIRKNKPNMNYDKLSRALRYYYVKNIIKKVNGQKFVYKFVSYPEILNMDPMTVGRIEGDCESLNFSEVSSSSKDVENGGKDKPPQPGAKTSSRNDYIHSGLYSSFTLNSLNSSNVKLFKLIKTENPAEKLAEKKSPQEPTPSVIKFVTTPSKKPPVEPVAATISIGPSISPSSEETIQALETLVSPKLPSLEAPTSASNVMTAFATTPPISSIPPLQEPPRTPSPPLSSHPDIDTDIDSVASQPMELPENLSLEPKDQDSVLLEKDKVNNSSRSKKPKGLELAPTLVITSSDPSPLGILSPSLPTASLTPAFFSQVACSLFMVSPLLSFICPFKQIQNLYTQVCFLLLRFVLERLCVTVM
# Outline: as §1
# ETV2 = biological target: T10, ETV2 (Homo sapiens, UniProt O00321 1-342); details: protein: recombinant; tags: N-terminal GST; dsDNA, one strand shown
# T10 sequence: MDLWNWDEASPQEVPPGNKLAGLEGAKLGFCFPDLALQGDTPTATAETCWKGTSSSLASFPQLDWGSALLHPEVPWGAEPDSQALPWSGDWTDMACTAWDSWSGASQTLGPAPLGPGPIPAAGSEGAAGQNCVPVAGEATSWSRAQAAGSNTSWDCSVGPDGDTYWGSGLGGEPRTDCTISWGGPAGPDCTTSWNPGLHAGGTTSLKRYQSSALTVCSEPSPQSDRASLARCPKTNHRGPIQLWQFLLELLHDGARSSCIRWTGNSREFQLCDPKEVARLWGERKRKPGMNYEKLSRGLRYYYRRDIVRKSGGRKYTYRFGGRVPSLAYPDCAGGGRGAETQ
# Outline: as §1
# ELF3 = biological target: T11, ELF3 (Homo sapiens, UniProt P78545 1-371); details: protein: recombinant; tags: N-terminal GST; dsDNA, one strand shown
# T11 sequence: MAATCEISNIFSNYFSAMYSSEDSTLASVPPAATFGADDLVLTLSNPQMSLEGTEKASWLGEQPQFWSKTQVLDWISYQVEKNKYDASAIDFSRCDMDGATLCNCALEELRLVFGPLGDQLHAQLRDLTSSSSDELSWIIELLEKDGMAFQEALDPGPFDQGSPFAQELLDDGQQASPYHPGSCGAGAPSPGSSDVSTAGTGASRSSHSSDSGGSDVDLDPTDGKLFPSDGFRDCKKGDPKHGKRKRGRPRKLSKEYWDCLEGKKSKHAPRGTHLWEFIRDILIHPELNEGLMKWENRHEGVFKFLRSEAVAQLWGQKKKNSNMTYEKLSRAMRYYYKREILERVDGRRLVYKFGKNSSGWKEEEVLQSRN
# Outline: as §1
# CRX = CRX (Homo sapiens, UniProt O43186 1-299); details: protein: recombinant; tags: N-terminal GST; dsDNA, one strand shown
# Chain of CRX (O43186 whole entry): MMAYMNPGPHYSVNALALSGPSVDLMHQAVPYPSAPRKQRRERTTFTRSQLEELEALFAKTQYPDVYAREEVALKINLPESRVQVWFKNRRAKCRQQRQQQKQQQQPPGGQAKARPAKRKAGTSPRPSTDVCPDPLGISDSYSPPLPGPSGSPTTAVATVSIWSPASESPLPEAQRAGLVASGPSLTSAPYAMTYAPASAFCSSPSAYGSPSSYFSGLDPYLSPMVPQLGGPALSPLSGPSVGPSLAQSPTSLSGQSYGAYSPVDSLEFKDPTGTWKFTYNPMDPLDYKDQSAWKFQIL
# Outline: as §1
# ETV1 = ETV1 (Homo sapiens, UniProt P50549 1-477); details: protein: recombinant; tags: N-terminal GST; dsDNA, one strand shown
# Chain of ETV1 (P50549 whole entry): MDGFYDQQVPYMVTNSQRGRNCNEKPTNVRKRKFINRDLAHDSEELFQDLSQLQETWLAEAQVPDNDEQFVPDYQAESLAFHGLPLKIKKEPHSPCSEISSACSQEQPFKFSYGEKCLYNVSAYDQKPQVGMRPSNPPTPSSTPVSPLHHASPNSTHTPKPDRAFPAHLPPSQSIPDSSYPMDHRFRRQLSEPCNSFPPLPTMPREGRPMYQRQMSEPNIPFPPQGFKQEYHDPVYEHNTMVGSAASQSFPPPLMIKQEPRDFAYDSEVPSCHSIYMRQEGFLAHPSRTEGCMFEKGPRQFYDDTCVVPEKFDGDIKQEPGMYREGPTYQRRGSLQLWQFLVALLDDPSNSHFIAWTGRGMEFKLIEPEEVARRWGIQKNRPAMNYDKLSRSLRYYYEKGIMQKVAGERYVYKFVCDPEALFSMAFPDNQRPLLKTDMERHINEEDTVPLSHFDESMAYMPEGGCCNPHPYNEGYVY
# Outline: as §1
sequence,measurement,setting,value
AAAAGC,binding signal,FLI1,"1.16 fold enrichment (6-mer frequency, TF over GST control)"
same,binding signal,ELK1,"1.13 fold enrichment (6-mer frequency, TF over GST control)"
same,binding signal,GABPA,"1.14 fold enrichment (6-mer frequency, TF over GST control)"
same,binding signal,ERG,"1.24 fold enrichment (6-mer frequency, TF over GST control)"
same,binding signal,ELF1,"1.2 fold enrichment (6-mer frequency, TF over GST control)"
same,binding signal,EHF,"1.14 fold enrichment (6-mer frequency, TF over GST control)"
same,binding signal,SPI1,"1.55 fold enrichment (6-mer frequency, TF over GST control)"
same,binding signal,SPIB,"1.23 fold enrichment (6-mer frequency, TF over GST control)"
same,binding signal,ELK3,"1.15 fold enrichment (6-mer frequency, TF over GST control)"
same,binding signal,FEV,"1.21 fold enrichment (6-mer frequency, TF over GST control)"
same,binding signal,ETV5,"1.29 fold enrichment (6-mer frequency, TF over GST control)"
same,binding signal,HSF1,"1.3 fold enrichment (6-mer frequency, TF over GST control)"
same,binding signal,SPIC,"1.2 fold enrichment (6-mer frequency, TF over GST control)"
same,binding signal,ELF4,"1.17 fold enrichment (6-mer frequency, TF over GST control)"
same,binding signal,ELK4,"1.3 fold enrichment (6-mer frequency, TF over GST control)"
same,binding signal,ETV2,"1.28 fold enrichment (6-mer frequency, TF over GST control)"
same,binding signal,ELF3,"1.22 fold enrichment (6-mer frequency, TF over GST control)"
same,binding signal,CRX,"1.43 fold enrichment (6-mer frequency, TF over GST control)"
same,binding signal,ETV1,"1.19 fold enrichment (6-mer frequency, TF over GST control)"
